PMC7819943, “Rice protein-binding microarrays: a tool to detect cis-acting elements near promoter regions in rice”
Over roughly 35,000 sequences, “fluorescence intensity (a.u.)” has its median near 10,000; the highest 2% begin near 52,000. Shown is part of a subset that was picked to be rich in the highest values.

biological target: T1, OsWOX13 (Oryza sativa, UniProt Q5QMM3 1-267); assay: protein-binding microarray (RPBM); PBS, 2% BSA, 51.3 ng/ul salmon testes DNA, 50 uM zinc acetate, 200 nM TF, 25 C, 1 h; high values mean tight binding; settings: protein: recombinant; tags: N-terminal polyhistidine and DsRed monomer fusion (pET32a); label: CyDye5-dUTP incorporated in the synthesized complementary strand; 3' TTTTT single-stranded linker to array surface; dsDNA, one strand shown
T1 sequence: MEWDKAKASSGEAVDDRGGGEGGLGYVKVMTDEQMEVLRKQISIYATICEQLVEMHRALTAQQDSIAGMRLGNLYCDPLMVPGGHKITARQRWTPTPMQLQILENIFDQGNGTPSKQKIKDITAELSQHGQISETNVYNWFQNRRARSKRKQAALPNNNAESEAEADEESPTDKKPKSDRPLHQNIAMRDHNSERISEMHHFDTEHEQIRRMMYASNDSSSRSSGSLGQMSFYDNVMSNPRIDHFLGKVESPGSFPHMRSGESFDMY
How it was run: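 The binding signal is fluorescence intensity per feature, in arbitrary units, read on an Axon 4000B scanner. Polyhistidine- and DsRed-tagged transcription factors (N-terminal fusions) from E. coli BL21-CodonPlus were purified on Ni–NTA and applied at 200 nM for 1 h at 25 °C to a double-stranded, BSA-blocked custom Agilent array in buffer with 50 µM zinc acetate.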

Sequence | binding signal
TATAATTGTTACTGTTAATTGAGGTGGGAAATACCAGGTGCGGAGTCACCTAGTGCAG | 53500 fluorescence intensity (a.u.)
GTCACATCATTCTAATTTCAATTAAACTTCAAATTTTGGCCGGAGTCACCTAGTGCAG | 12900 fluorescence intensity (a.u.)
GTGATTAATTAATTATTAATTAATCGCTAATCAGGATAATCGGAGTCACCTAGTGCAG | 65500 fluorescence intensity (a.u.)
AGAATTGATTAGCTCTTGTTTCTATCATGTTAAACACATTCGGAGTCACCTAGTGCAG | 33000 fluorescence intensity (a.u.)
AGCCCGATAATTAGATTGATTATAGACATGACTACATATACGGAGTCACCTAGTGCAG | 18200 fluorescence intensity (a.u.)
TTAAATTTAAATTTGAGATTGATTTTGAGATATTTTCAACCGGAGTCACCTAGTGCAG | 38200 fluorescence intensity (a.u.)
AGGACATAATTTTAATGGGGAAATTGGTTCCATACCATCTCGGAGTCACCTAGTGCAG | 20500 fluorescence intensity (a.u.)
TGAAAATGATGTCAATCAAACATGAGTGGGGCCTGCTTTGCGGAGTCACCTAGTGCAG | 38500 fluorescence intensity (a.u.)
CAAAACAGACATAATCTTGTTGGACAGACGTAGCCATGAACGGAGTCACCTAGTGCAG | 12500 fluorescence intensity (a.u.)
GGTGGATGAGAATGGATTGAATGAAAACAACAACATATTACGGAGTCACCTAGTGCAG | 7970 fluorescence intensity (a.u.)
TGATTTCATGATTGATAGCTACATATCTTAGTTTCACACCCGGAGTCACCTAGTGCAG | 40200 fluorescence intensity (a.u.)
TAATGCTTAATTAATCTCAATATAATCGCGTGCTTTGTTTCGGAGTCACCTAGTGCAG | 7810 fluorescence intensity (a.u.)
AATCATTTTCAGTTACAAATTAAATGGTGTTTCAATAGCTCGGAGTCACCTAGTGCAG | 6090 fluorescence intensity (a.u.)
ATTTAATAGTATTAAACGTAGATTACTGATAAAACCTATTCGGAGTCACCTAGTGCAG | 4260 fluorescence intensity (a.u.)
AAACTGATTCTTTGATTATTGACGTCTCATAGACCTACGTCGGAGTCACCTAGTGCAG | 31600 fluorescence intensity (a.u.)
GGATAGAATTGATTGAGCGAGAGAGAGAATTGAACACAAACGGAGTCACCTAGTGCAG | 21200 fluorescence intensity (a.u.)
TCTGATTGAACGAGTTTACAGATTGAGAAAGCACGCGTCACGGAGTCACCTAGTGCAG | 53800 fluorescence intensity (a.u.)
ACTCCACACACTGATCAACACTAATCAGCATGTACATTTGCGGAGTCACCTAGTGCAG | 4090 fluorescence intensity (a.u.)
CTAATGACGAATTAATTAGAATTAATAGATTTATCTTGCACGGAGTCACCTAGTGCAG | 53300 fluorescence intensity (a.u.)
TGATGGGAAAACTTTAAAATTAATTTTGAATTTAAGGTTGCGGAGTCACCTAGTGCAG | 4960 fluorescence intensity (a.u.)
GCTTAATTAGCTTGTATTTAGTTGGTTAATTTAGTGTTGTCGGAGTCACCTAGTGCAG | 43600 fluorescence intensity (a.u.)

Sequence | binding signal
CGGGCTTCTTGATTTGCGGATTGTTGTTGTGGATCGCCAGCGGAGTCACCTAGTGCAG | 5040 fluorescence intensity (a.u.)
ATGTGTCAATTAATTATTTGCCACTCGCTGTCTATGACATCGGAGTCACCTAGTGCAG | 28300 fluorescence intensity (a.u.)
AATAATTAAATTTGATATAATAAATTAATATGTGATATGTCGGAGTCACCTAGTGCAG | 35700 fluorescence intensity (a.u.)
GCAATAATTAATAAGGCTCTAGGATAATTCAAATGGTTTTCGGAGTCACCTAGTGCAG | 9520 fluorescence intensity (a.u.)
CGTAGAAGGGATTGGGTGAAATTACATGGGCATATAGGGACGGAGTCACCTAGTGCAG | 4240 fluorescence intensity (a.u.)
TTTAATTAATTTGTTAAATTTTCTGATCGGAATGAGCGGTCGGAGTCACCTAGTGCAG | 63700 fluorescence intensity (a.u.)
TGCTAGTTAAATTGGGATAAAATAATGGGCCCATTTATTTCGGAGTCACCTAGTGCAG | 4520 fluorescence intensity (a.u.)
TTAATTGATCAATAATCACTGTTCCTTCTCAAGTAGTCAACGGAGTCACCTAGTGCAG | 64600 fluorescence intensity (a.u.)
AAAATATAATCAAAATAATTTACTTATCCATGTAATCATACGGAGTCACCTAGTGCAG | 3770 fluorescence intensity (a.u.)
TACACCTTTGACAGACAACAAAGCATTGAATCTTCTATGCCGGAGTCACCTAGTGCAG | 5260 fluorescence intensity (a.u.)
CTGATTGATTCGTAATAGTAGAATAGGACATGTTACCATACGGAGTCACCTAGTGCAG | 64500 fluorescence intensity (a.u.)
TTATCGAACATACTAATTGACTCTCAGGGAGTCAAGGATCCGGAGTCACCTAGTGCAG | 7680 fluorescence intensity (a.u.)
AGTGATTAATGAGACAAATAGTACTTTATTGTGACAAGTACGGAGTCACCTAGTGCAG | 30900 fluorescence intensity (a.u.)
TTAATTGATTTAGTTGGTGACCTTATATCTTGTTTAGATACGGAGTCACCTAGTGCAG | 60600 fluorescence intensity (a.u.)
TATGTTCTTGATTTGTCCTGTTACATTGCTGACATATGTGCGGAGTCACCTAGTGCAG | 8650 fluorescence intensity (a.u.)
TCTGATGAACACATTGAGAAAGCAGATGAAGTTGCAGTGTCGGAGTCACCTAGTGCAG | 5120 fluorescence intensity (a.u.)
CTGATTTAAATTGAAAGCAACCGTCTTTTGATTTGTGTAGCGGAGTCACCTAGTGCAG | 57100 fluorescence intensity (a.u.)
TGAAATTATTAGCAGGGTTTTAAATCTTCTGTTATAGCTGCGGAGTCACCTAGTGCAG | 4040 fluorescence intensity (a.u.)
TCGCTAATAAATCATATGATGTCATGGGCCCGAGACATCTCGGAGTCACCTAGTGCAG | 3380 fluorescence intensity (a.u.)
GGTATTACTGACTGGATTACCATGTGTGCGTCACATCGGACGGAGTCACCTAGTGCAG | 6490 fluorescence intensity (a.u.)
CATTGTCATCCTGAGTAGATTGCCAATTATATGGGTTTGGCGGAGTCACCTAGTGCAG | 6170 fluorescence intensity (a.u.)
